# Experimental data reported in PubChem BioAssay AID435019 (Southern Research Specialized Biocontainment Screening …, 2010).
# Among all 2,300 compounds or so, about 1,200 (52%) were called active. No rule for the calls is given here. The set was probably picked from earlier hits. The list shows a part of the results. Entries with a potency or affinity are not part of this list.
# Experiment: mammalian cell cytotoxicity, dose response, cytotoxicity control for M. tuberculosis inhibitor project (AID 435019);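 also: lower values mean fewer viable cells so more cytotoxicity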
# Details: cytotoxicity counter-screen; series mostly up to 40 µM
row,Structure (SMILES),outcome
1,CCOC(=O)COc1ccc2c(c1)C(=O)CC(C)(c1cccnc1)O2 (centres undefined),inactive
2,Nc1ccc2oc(-c3cccs3)nc2c1,inactive
3,CCOC(=O)c1ccc(N=C(CC)c2c(O)n(C)c(=O)n(C)c2=O)cc1,inactive
4,C=CCc1cc(C)ccc1OCCCC(C(=O)OCC)C(=O)OCC,inactive
5,COc1cc(C)ccc1OCCOc1c(C)cc(Cl)cc1Cl,inactive
6,C[Se]C[C@@H](N)C(=O)O,inactive
7,Cc1nc2sccn2c1-c1nc(-c2cc3ccccc3o2)cs1,inactive
8,Cc1ccc(NC(=O)COC(=O)CCc2c[nH]c3ccccc23)cc1[N+](=O)[O-],inactive
9,C[C@@H]1CN([C@H](C)CO)C(=O)c2cc(NC(=O)Nc3ccc(C(F)(F)F)cc3)ccc2O[C@H]1CN(C)S(=O)(=O)c1cccs1,inactive
10,CCOC(=O)CSc1cc(=O)n(C)c2cc(Cl)ccc12,inactive
11,O=C(CSc1nc2ccccc2[nH]1)N1c2ccccc2Sc2ccccc21,inactive
12,O=c1cc(O)c2sc3nc(-c4cccnc4)cc(C(F)(F)F)c3c2[nH]1,inactive
13,CC(C)c1ccc(-c2nn(-c3ccccc3)cc2C(=O)NCC2CCCO2)cc1 (centres undefined),inactive
14,COc1ccc(-c2cn3cc([N+](=O)[O-])ccc3n2)cc1OC,inactive
15,C=CCOc1ccc(/C=N/O)cc1Cl,inactive
16,Cc1ccc(/C=C/S(=O)(=O)NCC(=O)OCC(=O)Nc2c(F)cccc2F)cc1,inactive
17,O=C(Nc1cccc(Cl)c1)N1CCN(C/C=C/c2ccccc2)CC1,inactive
18,CC1(C)c2cc(Cl)ccc2-n2c1cc(O)c(-c1ccccc1)c2=O,inactive
19,O=c1[nH]c(CSc2cccc[n+]2[O-])nc2ccccc12,inactive
20,O=C(OCc1ccccc1)/C(=C(\O)c1ccccc1Br)c1ccc(-c2ccccc2)cn1,inactive
21,CCCc1cc(=O)[nH]c(SCC(=O)N2CCCC2=O)n1,inactive
22,Cc1nc2ccc(OC(=O)c3ccccc3)cc2s1,inactive

row,Structure (SMILES),outcome
1,Clc1ccc(-c2ccc(C=Nc3ccc(N4CCOCC4)cc3)o2)c(Cl)c1,inactive
2,O=C(CSc1nc2ccccc2nc1N1CCOCC1)N1CCN(c2ccccc2)CC1,inactive
3,CC(C)OC(=O)CSc1nc2ccccc2s1,inactive
4,C1=C(c2c[nH]c3ccccc23)CCNC1,inactive
5,COc1ccc(N2CN=C3SCC(=O)N3C2)cc1,inactive
6,Nc1ccc(CCc2ccc(N)cc2)cc1,inactive
7,CCn1nnc(-c2ccc(N)cc2)n1,inactive
8,Cc1cc2cc(CNC(=O)NC3CCCCC3)ccc2[nH]1,inactive
9,O=C(/C=C/c1ncc(C(F)(F)F)cc1Cl)OCc1ccccc1,inactive
10,Cc1ccc(-c2nnc(NCc3nc4ccccc4[nH]3)c3ccccc23)cc1S(=O)(=O)N1CCCCC1,inactive
11,Cc1ccc(NC(=O)COc2ccc(-n3ccnc3)cc2)cc1Cl,inactive
12,CCNCC(=O)N1c2ccccc2CCc2ccc(NC(=O)OC(C)C)cc21,inactive
13,COC(=O)c1c(NC(=O)C(=O)N2CCCC2)sc2c1CC(C)(C)OC2,inactive
14,CCc1c(C)sc(NC(=S)N2CCN(CC)CC2)c1C(=O)OC,inactive
15,Cc1ccc(N=Nc2c(C)[nH]n(C(N)=S)c2=O)cc1,inactive
16,O=C1NCCC/C1=N\Nc1ccc(Br)cc1,inactive
17,COC(=O)CNC(=O)CSc1nc2sc(-c3ccccc3)cc2c(=O)n1-c1ccccc1,inactive
18,Cc1ccc(NC(=O)c2sccc2-n2cccc2)c(C)c1,inactive
19,CCCCCCCCCCOC(=O)Cn1c(COc2ccc(Cl)cc2)[n+](C)c2ccccc21,inactive
20,Nc1nonc1C(=O)NCCNCc1c(OCc2ccccc2F)ccc2ccccc12,inactive
21,Cn1ccnc1C(O)c1cc(C(C)(C)C)c(O)c(C(C)(C)C)c1 (centres undefined),inactive
22,C(=N\Nc1nc(-c2ccccc2)cs1)/c1ccncc1,inactive

row,Structure (SMILES),outcome
1,Cc1cccc(NC(=O)CCSc2nnc(Cc3ccccc3)o2)c1,inactive
2,COC(=O)c1cccc(OC(N)=O)c1,inactive
3,c1ccc(Cn2c3ccccc3c3nnc(SCCN4CCCCC4)nc32)cc1,inactive
4,CC(=O)c1c(C)n(C)c2ccc(OC(=O)c3ccc([N+](=O)[O-])cc3)cc12,inactive
5,COC(=O)CSc1ncnc2c1cnn2-c1ccc(C)cc1C,inactive
6,CCc1n[nH]c(=S)n1/N=C/c1ccc(-c2ccc(Br)cc2)o1,inactive
7,NC(=S)N/N=C/c1ccc(-c2ccccc2)o1,inactive
8,Cc1onc(-c2ccccc2Cl)c1C(=O)Oc1cccc2cccnc12,inactive
9,CCOC(=O)c1ccc(-c2c(-c3ccc4c(c3)OCO4)noc2C)cc1F,inactive
10,O=c1c(C=Nc2ccc(Oc3ccccc3)cc2)c[nH]n1-c1cccc(Cl)n1,inactive
11,Cc1nc2scc(-c3cccs3)c2c(=O)n1-n1cccc1,inactive
12,O=C(O)/C=C/C(=O)Nc1ccc(-c2ccccc2)cc1,inactive
13,O=[N+]([O-])c1cc(C=Nc2ccc3ccccc3c2)ccc1Br,inactive
14,Cc1ccc(S(=O)(=O)CNC(=S)c2ccc3ccccc3c2)cc1,inactive
15,Cc1ccc(N2CCN(C(=O)c3cn(CC4CCCCC4)nn3)C(C)C2)cc1 (centres undefined),inactive
16,O=c1c2ccccc2nc(/C=C/c2ccccc2)n1-c1ccc(O)cc1,inactive
17,CCCC1CCC(C(=O)Nn2c(C)nc3ccccc3c2=O)CC1 (centres undefined),inactive
18,Cc1ccc2[nH]c(C(=O)NN=C3CCCCC3)c(-c3ccccc3)c2c1,inactive
19,CCc1cc(C(=O)Nc2ccc(C)cc2Br)cs1,inactive
20,C/C(=N\NC(=O)COc1ccc(C)cc1Br)c1cc([N+](=O)[O-])cs1,inactive
21,COc1ccccc1N1C(=O)NC(=O)/C(=C/c2ccc([N+](=O)[O-])s2)C1=O,inactive
22,Cc1cccc(CSc2nc3c(c(-c4cccs4)c2C#N)CN(C)CC3)c1,inactive

row,Structure (SMILES),outcome
1,CCCCCCOc1ccc(/C=C/C(=O)N2CCOCC2)cc1OC,inactive
2,COc1cc(/C=N/NC(=O)COc2ccc(C)cc2)ccc1OC(=O)c1cccs1,inactive
3,CC[N+](C)(CC)CCCCOc1ccc2c(c1)C(=O)c1cc(OCCCC[N+](C)(CC)CC)ccc1-2,inactive
4,CCCOc1ccc(-c2cnc(SCC(N)=O)nc2N)cc1,inactive
5,O=C(/C=C/c1ccco1)Oc1ccc(C(=S)N2CCOCC2)cc1,inactive
6,COc1ccc(NC(=O)NC(C)C2CC3CCC2C3)cc1 (centres undefined),inactive
7,Nc1ccc(-c2nc3nc(N)nc(N)c3nc2-c2ccc(N)cc2)cc1,inactive
8,CN1CCN(C(=O)/C=C/c2cn(-c3ccccc3)nc2-c2ccc3c(c2)OCCO3)CC1,inactive
9,Cc1ccc(C(=O)COC(=O)C2CC(=O)N(c3nc(-c4ccccc4)cs3)C2)cc1C (centres undefined),inactive
10,CCCCCCCCNC(=O)CCNC(=O)c1ccc(C(C)(C)C)cc1,inactive
11,CCCCCCCCCCCCCCCC(=O)NCCO,inactive
12,CCc1ccc(NC(=O)c2ccc(C3SCC(=O)N3CCc3ccccc3)cc2)cc1 (centres undefined),inactive
13,O=C1N[C@@H](Cc2ccccc2)C(=O)N2[C@H]3Nc4ccccc4[C@@]3([C@]34C[C@H]5C(=O)N[C@@H](Cc6ccccc6)C(=O)N5[C@H]3Nc3ccccc34)C[C@@H]12,inactive
14,CCOC(=O)CSc1nc(C)c(C(=O)OCC)s1,inactive
15,Cc1cc(C2N=C(N)Nc3nc4ccccc4n32)c(C)n1-c1ccccc1Cl (centres undefined),inactive
16,CN1OC(COC(=O)c2ccc(Cl)cc2Cl)CC1c1ccccc1 (centres undefined),inactive
17,CCC(C)Nc1nc2c(C)cccn2c(=O)c1C=Nc1ccc(OC)cc1 (centres undefined),inactive
18,CC(=O)O[C@H]1C[C@@]2(C)[C@@H](C[C@@H](O)[C@H]3[C@@]4(C)CC[C@@H](O)[C@@H](C)[C@@H]4CC[C@@]32C)/C1=C(\CCC=C(C)C)C(=O)O,inactive
19,CN(CCCC1CCCC1)C(=O)CCc1nnc(-c2ccccc2)o1,inactive
20,O=C(Nc1ccc2nsnc2c1)NC1CCCCC1,inactive
21,COC(=O)c1ccc(-c2ncc(-c3cccc4ccccc34)o2)cc1,inactive
22,COc1cc(C)c(/C=C/C(C)=C/C=C/C(C)=C/C(=O)O)c(C)c1C,inactive

row,Structure (SMILES),outcome
1,CC1(C)OC(=O)C(=NNc2ccc(Cl)cc2)C(=O)O1,inactive
2,Cc1ccc(NC(=O)c2cnc(SCC(=O)NCC3CCCO3)n(C)c2=O)cc1C (centres undefined),inactive
3,CCn1c(SCC(=O)OC2CCCCC2)nc2ccccc2c1=O,inactive
4,Cn1c(CNc2nc(-c3ccccc3)cs2)nnc1SCC(=O)OC1CCCCC1,inactive
5,CCOc1ccc(NC(=S)Nc2cc(-c3ccccc3)[nH]n2)cc1,inactive
6,CCCc1ccc(NC(=O)C2CCN(c3cnccn3)CC2)cc1,inactive
7,CCCc1ncc(CN2CCCC(C(=O)Nc3ccc(-c4cccc(OC)c4)cc3)C2)cn1 (centres undefined),inactive
8,Cc1cc(C)c2nc(N3CCCC(C(=O)N4CCN(c5ncccn5)CC4)C3)sc2c1 (centres undefined),inactive
9,Cc1ccc(C)c(N2CCN(C(=O)c3ccc4nc(N5CCOCC5)sc4c3)CC2)c1,inactive
10,C[C@]12CCC(=O)C[C@@H]1CC[C@@H]1[C@@H]2CC[C@]2(C)C=CC[C@@H]12,inactive
11,NC(=O)N1CCC2(CC1)NC(=O)N(c1ccccc1)N2,inactive
12,Cc1cc(C)nc(-n2nc(C)cc2NC(=O)CN2CCC(C)CC2)n1,inactive
13,O=C(c1cc2cc(F)ccc2[nH]1)N(Cc1cccnc1)CC1CCCN(C2CCCCC2)C1 (centres undefined),inactive
14,CC1(CCc2ccccc2)NC(=S)N(c2ccc(Cl)cc2)N1 (centres undefined),inactive
15,O=C(C[n+]1ccc(C(=O)N/N=C/c2ccc(O)cc2)cc1)c1ccccc1,inactive
16,COC(=O)CSc1nnc(CNc2ccc(Cl)cc2)n1-c1ccccc1,inactive
17,COc1ccccc1-n1cc2c([N+](=O)[O-])cc([N+](=O)[O-])cc2n1,inactive
18,Nc1cc([N+](=O)[O-])cc2oc(-c3ccccc3)cc12,inactive
19,CCCCNc1nc(N(C)c2ccccc2)nc(-n2ccnc2)n1,inactive
20,COC(=O)c1ccc(CSc2nc3cc(Cl)ccc3o2)cc1,inactive
21,O=C(CSc1nc2cc(Cl)ccc2o1)c1cccs1,inactive
